Bioassay records (PubChem BioAssay)
Pf Dd2 growth = qHTS Primary assay for Inhibitors of Plasmodium falciparum Dd2 growth in vitro | AID 1347417, 2020 | hit rate 4.3% among 120,000 | P. falciparum Dd2 growth, SYBR Green, 72 h | Potency, µM (series often up to 28.9 µM), most hits filed as inhibitors; active means well fitted inhibition curve with a large enough effect; further: nearly all actives have a fitted effect of over 65% in size
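Infected erythrocytes (Dd2, 0.3% parasitemia, 2.5% hematocrit final) are added to compound in RPMI-1640/Albumax II medium, grown 72 h at 37C in low oxygen, then lysed with saponin/Triton-X containing SYBR Green and read by fluorescence.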
Each line names hits and unclear results; the compound was inactive in the other large screens. The entries come from a sample that favours hits as a whole.

COC(=O)C1CCCN1C(=O)c1c(C)oc2c1CN(Cc1ccc(C)cc1)CC2 (stereo not given)	none
Cc1cc(C)c(CNC(=O)c2cc(-c3ccccc3C)cc3c2OCCN3C(C)C)c(=O)[nH]1	none
COCCOCc1nc(C2CCCCN2C(=O)NCc2ccccc2)no1 (stereo not given)	none
COCCCN1CC2(CCN(C(=O)c3nn(C)c4ccccc34)CC2)CC1=O	none
O=c1cc(-c2ccncc2)oc2c(-c3ccccc3O)nccc12	Pf Dd2 growth 1.8µM
Cc1noc(C)c1-c1cc2cc(CN(C)C)oc2c(Nc2ccncn2)n1	none
O=C(NC(C(=O)N1CCCC1)C1CCN(C(=O)Cc2ccccc2)CC1)c1ccccc1 (stereo not given)	none
c1ccc(C(c2ccccc2)N2CCN(Cc3nc(-c4ccccn4)no3)CC2)cc1	none
O=C(c1cccnc1OC1CCN(S(=O)(=O)c2ccccc2F)C1)N1CCOCC1 (stereo not given)	none
O=C(c1ccccc1F)N1CCC2(CC1)C(=NC1CCCC1)NC(=O)N2c1cccnc1	none
O[C@@H]1CC(CNC2CCC2)(COc2ccc(C(F)(F)F)cn2)C[C@@H]1O (stereo not given in full)	none
O=C(COc1cccc(-c2nnc3n2CCCC3)c1)N1CCN(c2ccccc2F)CC1	Pf Dd2 growth 5µM
CC(C)c1ccc(OCC(=O)Nc2cc(-c3nc4ncccc4o3)ccc2Cl)cc1	none
COc1ccccc1C(=O)N1CCC2(CC1)CC(OC)CCO2 (stereo not given)	none
Cc1ccsc1C(=O)N1CCC2(CC1)CC(N(Cc1ccc(F)cc1)C1CC1)CCO2 (stereo not given)	Pf Dd2 growth 10µM
CNC(=O)c1cnn2ncccc12	none
COCCNc1oc(-c2ccccc2)nc1S(=O)(=O)c1ccc(Br)cc1	none
Cc1c(CN2C[C@@H](CN(C)CCO)[C@@H](CO)C2)[nH]c2c(Cl)cccc12	Pf Dd2 growth 13µM
O=C1Nc2ccc(-c3ccccc3F)cc2C(=O)N2C[C@@H](NS(=O)(=O)c3ccc(F)cc3)C[C@@H]12	none
Cc1nc(CN2C[C@H](C(=O)Nc3ccc(F)cc3)C[C@@H]2c2ccc(F)cc2)cs1	none
CCNC(=O)NC[C@@H]1C=C(C)[C@H](CC(=O)NCc2ccccn2)C[C@H]1C(C)C	none
O=C(/C=C/c1ccccc1)Nc1cc(-c2nc3ccccc3o2)ccc1Cl	none
O=C(CCC[C@@H]1[C@H]2CCCN3CCC[C@@H](CN1C(=O)c1ccccc1)[C@@H]23)N1CCCCC1	none
CN(C)CCNC(=O)c1nc(-c2ccc(N3CCN(C)CC3)cc2)cc2c1ccn2C	Pf Dd2 growth 11.2µM
CNC(=O)[C@@H]1CN(C(=O)CCc2cccc(OC)c2)C[C@H]1CO	none
Cc1ccc(-c2ccc3nnc(CNC(=O)c4ccc(C)cc4C)n3n2)cc1	none
CCN1C(=O)c2ccccc2S(=O)c2ccc(C(=O)NCc3ccc(C)cc3)cc21 (stereo not given)	none
CN1CCN(c2cc(=O)c3ccnc(-c4ccc(Cl)cc4)c3o2)CC1	none
COc1ccc(C(=O)N2CCCC(c3nc(-c4cccnc4)no3)CCNC(=O)CC2)cc1 (stereo not given)	none
NC(=O)C1CCN(C(=O)C[C@@H]2CCNC[C@@H]2Cc2cc(COc3ccccc3)on2)CC1	none
COCCOCC1(CNCC2CC2)C[C@@H](O)[C@@H](O)C1 (stereo not given in full)	none
CCCCN(Cc1ccccc1)S(=O)(=O)c1cc(Br)cc2c1N(C(C)=O)CC2	none
C=Cc1ccc(Cn2c(=O)c(-c3noc(CC)n3)c3n(c2=O)CCCC3)cc1	none
Cc1cc(F)ccc1OC1CN(CC2CC2)C1	none
COCCOC(=O)C1=C(C)N=C2SC=C(CC(=O)Nc3cccc(OC)c3)N2C1c1ccccc1 (stereo not given)	none
C[S+](=O)([O-])N1CCn2c(nn(-c3ccncc3)c2=O)C1	none
Cc1ccc2nc(-c3cccc(NC(=O)CSc4ccc(Cl)cc4)c3)oc2c1	Pf Dd2 growth 11.2µM
CCc1n[nH]c(CC2CCN(C(=O)COc3ccc(C)cc3)CC2)n1	none
COc1cccc(NC(=O)NC[C@@H]2C=C(C)[C@H](CC(=O)N3CCOCC3)C[C@H]2C(C)C)c1	none
CCOC(=O)c1c(C)oc2nc(C)nc(Nc3cccc(OC)c3)c12	none
COc1ccc(Cl)cc1-n1nc(C2CC2)nc1C(C)Cn1cncn1 (stereo not given)	none
CC(C)Oc1ccc(CNC(=O)Cn2c(-c3cccs3)cc3ccccc32)cc1	none
Cn1cc(CN2CCN(C(=O)Cc3ccccc3)CC2)ccc1=O	none
O=C1CO[C@H]2CCN(Cc3ccccc3Cl)CC[C@@H]2N1c1ccccc1	none
CCc1nc2c(c(-c3ccc(Cl)cc3)n1)CN(C(C)=O)CC2	none
CCn1cc2nc(SCc3cccc(C(F)(F)F)c3)n(Cc3ccc(C)cc3)c(=O)c2n1	Pf Dd2 growth 10µM
CC(C)(C)OC(=O)N1CCC(c2c(C(=O)N3CCOCC3)cnn2-c2ccccc2Cl)CC1	none
O=C(Cc1ccc(Cl)cc1)NC1CCN(c2ccccc2)C1=O (stereo not given)	none
CN1CCC(N2CC[C@@H]3[C@H]2C(=O)NC[C@H](CCC(=O)Nc2ccccc2)N3C)CC1	none
Nc1c(C(=O)Nc2ccccc2Cl)nnn1Cc1cccc(Cl)c1	Pf Dd2 growth 7.1µM
COc1ccc(CN[C@H]2C[C@@H](Cc3cc(CCO)on3)C2(C)C)cc1	none
CCN1CCCC2(Cc3ccccc3CN(C(=O)CCC(=O)O)C2)C1 (stereo not given)	none
O=S(=O)(c1ccc(C(F)(F)F)cc1)N1CCCC(Cn2cnc3cccnc32)C1 (stereo not given)	none
O=C1CC2(CCN(CC3CCCCC3)CC2)Oc2ccccc21	none
CCn1cc(CN2CCCC(CNC(=O)c3cc(OC)cc(OC)c3)C2)c(C)n1 (stereo not given)	none
NC(=O)CCn1cc(CN(CCO)Cc2ccccc2F)c2ccccc21	Pf Dd2 growth 2.2µM
COc1ccc(C2Cn3nnc(-c4nc(C(C)(C)C)no4)c3CO2)cc1 (stereo not given)	none
O=C(CC1N=C2c3ccccc3N=C(SCC(=O)Nc3ccc(F)cc3)N2C1=O)NCc1cccs1 (stereo not given)	none
CC(C)Cn1c(=O)[nH]c2cccnc21	none
CCOC(=O)c1c(C)oc2nc(C)nc(NC(C)c3ccccc3)c12 (stereo not given)	Pf Dd2 growth 10µM
CCc1cccc(NC(=O)CCS(=O)(=O)c2cc(Br)cc3c2N(C(C)=O)CC3)c1	none
Cc1ccsc1CN1CCCCCNC(=O)CC1c1ccccc1 (stereo not given)	Pf Dd2 growth 7.08µM
Clc1ccc(Nc2nc(-c3ccccc3)c3cc(Cl)ccc3n2)cc1	none
Cc1nn2c(c1-c1ccccc1OCc1ccccc1)N(Cc1cccc(O)c1)CCC2	Pf Dd2 growth 2.24µM
O=C1c2cnc(-c3cncnc3)nc2OCCN1c1cccc(C(F)(F)F)c1	none
CNC(=O)[C@@H](c1ccccc1F)N1CCC[C@H]1C(=O)NCC(C)C	none
Cc1ccc(Cn2c(C3CCN(C(=O)c4ccc(C)cc4)CC3)n[nH]c2=O)cc1	none
CCc1csc(CNC2CCC3(CCNCC3)CC2)n1	none
COc1cc(=O)n2c(c1C(=O)Nc1cc(Cl)ccc1Cl)CCCC2	none
Cc1nc(C2(C)CCN(S(=O)(=O)c3c(C)noc3C)CC2)no1	none
Cc1ccccc1CSc1nc2c(sc3ccccc32)c(=O)n1CCCC(=O)NCCCOC(C)C	Pf Dd2 growth 11.2µM
O=C1CC(c2ccccc2)N(C(=O)CNC(=O)c2nccc3ccccc23)CCCCCCN1 (stereo not given)	Pf Dd2 growth 0.35µM
COCC(=O)NC1CCc2nnc(C3CC3)n2CC1 (stereo not given)	none
COc1ccc(N(CC(=O)NCc2ccc(F)cc2)S(=O)(=O)c2c(C)n[nH]c2C)cc1	none
O=C(c1cc2ccccc2[nH]1)N1CC2CC(C1)[C@@H]1CCCC(=O)N1C2 (stereo not given in full)	none
COc1ccc(-c2noc(CC3CCN(C(=O)c4cc(F)cc(F)c4)CC3)n2)cc1	none
CN(C)C[C@H]1O[C@@H](CO)[C@@H](O)[C@H]1N1CCCC1	none
